About 1,700 (3.3%) of roughly 52,000 compounds were called active. This excerpt belongs to a sample that is enriched for actives. Unmarked numbers belong to inactive results. No stated cut-off is given here; in the data, active means survival mostly below about 52% (no sharp cut-off); inactive means mostly above about 56%.
The compounds below were run on Wild type (assay: S. aureus survival, RN4220 and DeltatarO strains – OD600, teichoic acid synthesis inhibitors, primary screen (AID 463173)). Conditions: S. aureus RN4220 wild type/DeltatarO growth, OD600, 18 h, hits give low values, screened at 18.75 µg/mL (by protocol).

Row | Compound | survival
1 | Clc1ccc(-c2nnn3c2nc(N2CCCCC2)c2ccccc23)cc1 | 45%
2 | Cc1ccc(C(=O)N2CCN(c3ccccc3)CC2)cc1NC(=O)c1nsc2ccccc12 | 73%
3 | CCN1C(=O)C(C2SC(=S)N(CC)C2=O)SC1=S (configuration not stated) | 98%
4 | O=C(CC(c1ccccc1)c1cc(Br)ccc1O)NCC1(c2ccccc2)CCCC1 (configuration not stated) | 63%
5 | COc1ccc(S(=O)(=O)c2c(Nc3c(C)cccc3C)sc(C(=O)c3ccc4c(c3)OCO4)c2N)cc1 | 74%
6 | CCOc1ccc(N(CC)C(=O)c2cc3c(s2)-c2ccccc2OC3)cc1 | 88%
7 | Cc1ccc(Cl)cc1N1CCN(C(=O)c2cc(S(=O)(=O)N3CCCC3)c[nH]2)CC1 | 77%
8 | CC(=O)c1cccc(Nc2ccc3cc(S(=O)(=O)N4CCCC4)ccc3n2)c1 | 73%
9 | CCc1ccc(NC(=O)COC(=O)CCCC2=NS(=O)(=O)c3ccccc3N2)cc1 | 129%
10 | Cc1cccc(CC(=O)NC2CC(=O)N(c3ccccc3)C2)c1 (configuration not stated) | -6% (active)
11 | Cc1ccc(Cl)cc1NC(=O)c1ccc(NC(=O)N2CCSc3ncccc32)cc1 | 71%
12 | CC(C)OCCCNC(=O)C(=O)Nc1ccc2nc3n(c(=O)c2c1)CCCCC3 | 99%
13 | CCOc1ccc(NCc2n[nH]c(=S)n2-c2ccc(C)cc2)cc1 | 122%
14 | CCCOc1cccc(NC(=O)c2c(-c3ccccc3Cl)noc2C)c1 | 71%
15 | CCOc1ccc(NC(=O)c2ccc3nc(C(C)C)oc3c2)cc1 | 70%
16 | CCOc1ccc(-n2c(SCC(=O)N3CCCC3)nc3c([nH]c4ccccc43)c2=O)cc1 | 73%
17 | O=C(CSc1n[nH]c(-c2ccccc2)n1)N1CCN(c2ccc(F)cc2)CC1 | 65%
18 | O=C(CNc1ccccc1Cl)N/N=C1\CCCc2ccccc21 | 105%
19 | Cc1ccc(NS(=O)(=O)c2ccc(-c3cc(C)no3)cc2)c(C)c1 | 101%
20 | O=C(CSc1nc(-c2ccc(F)cc2)cc(C(F)(F)F)n1)NCc1ccccc1 | 84%
21 | CCn1c2c(c(=O)n3ncc(C(=O)Nc4ccc(C(=O)OC)cc4)c13)CN(Cc1ccc(OC)cc1)CC2 | 55%
22 | CCOc1ccccc1CNS(=O)(=O)c1cnc(N)nc1 | 55%

Row | Compound | survival
23 | CCOc1ccc2c(c1)c(=O)c(C(=O)c1ccc3c(c1)OCO3)cn2Cc1cccc(F)c1 | 91%
24 | CCOc1ccccc1N(C)C(=O)Cn1cnc2onc(-c3ccc(F)cc3)c2c1=O | 90%
25 | COc1ccc2c(c1)CCc1c(C(=O)Nc3c(C)nn(Cc4ccccc4)c3C)noc1-2 | 92%
26 | COc1ccc(CNc2nc(-c3ccc(OC)cc3)cc(C(F)(F)F)n2)cc1 | -5% (active)
27 | COc1ccc(CNC(=O)c2cc3sccc3n2Cc2ccc(C)cc2)cc1 | 91%
28 | Cc1ccc(C)c(Cn2c(=O)cc(C)c3c(C)nn(C)c32)c1 | 63%
29 | O=C(Nc1ccccc1C(F)(F)F)C1CCN(c2nnc(-n3cccc3)s2)CC1 | 113%
30 | CCc1ccc2occ(CC(=O)Nc3c(C(=O)c4ccccc4)oc4ccccc34)c2c1 | 104%
31 | CCc1ccc(/C=C(/C#N)c2nc(-c3ccc(C)cc3)cs2)cc1 | -2% (active)
32 | O=[N+]([O-])c1cc(-c2nc(-c3ccccc3)no2)ccc1NCC1CCCO1 (configuration not stated) | 86%
33 | Cc1cc(N(C)Cc2ccccc2)n2nc(-c3ccc(C(C)(C)C)cc3)nc2n1 | 77%
34 | COc1ccccc1OCCn1cc(C(=O)c2cccs2)c2ccccc21 | 102%
35 | CC1(c2ccc(Cl)cc2)CC(C)(C)N(C(=O)c2ccccc2)c2ccccc21 (configuration not stated) | -11% (active)
36 | CC1CCN(C(=O)Cn2cc(SCC(=O)NCc3ccccc3)c3ccccc32)CC1 | 86%
37 | COc1ccc(NC(=O)c2c(NC(=O)C(F)(F)F)sc3c2CCCCC3)cc1 | -1% (active)
38 | CCOc1ccc(NC(=O)C(CC(C)C)N2Cc3ccccc3C2=O)cc1 (configuration not stated) | 134%
39 | Cc1ccc(Nc2c(-c3ccc(C)cc3)nc3ccc(C)cn23)cc1 | 121%
40 | N#Cc1ccc2ccn(CC(N)=O)c2c1 | 95%
41 | CCOCCc1nn2c(=O)cc(COC(=O)c3ccc(NC(=O)c4ccc(F)cc4)cc3)nc2s1 | 0% (active)
42 | COc1ccc(Cn2ccnc2SCC(=O)NCc2ccco2)cc1 | 70%
43 | Cc1ccc(C)c(S(=O)(=O)n2nnc3ccccc32)c1 | 104%
44 | COc1cccc(C2C(C(=O)Nc3ccccc3)=C(C)Nc3nc(-c4ccccc4)nn32)c1 (configuration not stated) | 76%

Row | Compound | survival
45 | CCOC(=O)c1[nH]c(C)c(CCC(=O)Nc2ccccc2OCC)c1C | 84%
46 | Cc1ccc(C)c(NC(=O)N2CCC(CN3CCOCC3)CC2)c1 | 135%
47 | Oc1c(C(c2ccccc2)N2CCC3(CC2)OCCO3)sc2nc(-c3ccco3)nn12 (configuration not stated) | 73%
48 | COc1ccc(OC)c(NC(=O)CCCOc2cc(=O)n(C)c3ccccc23)c1 | 64%
49 | COc1cc2c(=O)c(C(=O)c3ccc(C)c(C)c3)cn(Cc3ccccc3F)c2cc1OC | 127%
50 | Cc1ccc(-c2cnc(NCc3c(F)cccc3Cl)n2C)cc1 | -12% (active)
51 | N#Cc1c(/N=C/N2CCCCC2)sc2c1CCCC2 | 89%
52 | Cc1ccc(NS(=O)(=O)c2ccc3c(c2)NC(=O)CCS3)c(Br)c1 | -3% (active)
53 | Clc1ccc(Nc2c(-c3ccccc3Cl)nc3ccc(Cl)cn23)cc1 | 25%
54 | COc1cccc(-n2c(SCC(=O)N3CCCCC3)nc3c([nH]c4ccccc43)c2=O)c1 | -3% (active)
55 | O=C(CSc1c2c(nc3cc(Cl)ccc13)CCCC2)N1CCN(c2ccccc2F)CC1 | 69%
56 | CCOc1ccc(NS(=O)(=O)c2ccc3[nH]cc(C(=O)N(C)Cc4ccccc4)c(=O)c3c2)cc1 | 1% (active)
57 | O=C(c1noc2c1CCCCC2)N1CCN(c2cccc(Cl)c2)CC1 | 73%
58 | CC(C)(C)NC(=O)CSc1nc(-c2ccc(F)cc2)cc(C(F)(F)F)n1 | 78%
59 | COc1ccc(OCC(=O)Nc2nnc(S(=O)(=O)N3CCc4ccccc43)s2)cc1 | 73%
60 | COc1cccc(CNC(=O)CCn2nc(C)c3c(C)n(-c4ccccc4)nc3c2=O)c1 | 82%
61 | Cc1ccc(NS(=O)(=O)c2cc3[nH]c(=O)c(=O)[nH]c3cc2C)cc1N(C)C | 81%
62 | O=S(=O)(Nc1ccc(-c2ccc(N3CCCC3)nn2)cc1)c1ccc(C(F)(F)F)cc1 | 64%
63 | O=C(Nc1c(C(=O)N2CCN(c3ccccc3F)CC2)oc2ccccc12)c1ccco1 | 69%
64 | CCS(=O)(=O)N1CC(=O)N(c2cc(C)ccc2C)C(C)(C(=O)NC2CCCCC2)C1 (configuration not stated) | 59%
65 | CSc1nc2sc3c(c2c(=O)n1-c1ccccc1C)CCCC3 | 99%
66 | CCSC(=C(C#N)C#N)c1cc2c([nH]1)CCCC2 | 116%

Row | Compound | survival
67 | Cc1ccc(Cl)cc1N1CCN(c2nc3ccc(C(=O)c4ccccc4)cc3n3cnnc23)CC1 | -6% (active)
68 | Cc1ccc(-c2nc(CS(=O)CC(=O)N3CCN(c4cccc(Cl)c4)CC3)c(C)o2)cc1 (configuration not stated) | 5% (active)
69 | O=C(O)c1cnc2ccccn2c1=O | 109%
70 | Cn1nnc2c(NCc3ccccc3)ncnc21 | 0% (active)
71 | COc1ccc(Cn2c(SCC(=O)N3CCN(c4ccc(F)cc4)CC3)nc3ccccc32)cc1 | 45%
72 | CNC(=O)C1CCC(Cn2c(=O)[nH]c3ccsc3c2=O)CC1 (configuration not stated) | 80%
73 | Cc1ccc(-n2ncc3c(N(CC(C)C)CC(C)C)ncnc32)c(C)c1 | 71%
74 | CCOc1ccc(C(c2c(O)cc(C)n(Cc3ccco3)c2=O)N2CCN(C)CC2)cc1 (configuration not stated) | 66%
75 | COc1cccc(N2CCN(c3ncnc4c3nc3n4CCCCC3)CC2)c1 | -3% (active)
76 | COCCc1nn2c(=O)cc(COC(=O)COc3ccccc3C)nc2s1 | 80%
77 | O=C(NCc1ccccc1Br)c1ccc2c(c1)nc1n2CCOC1 | -3% (active)
78 | COc1ccc(-c2noc(CN(C(=O)c3cc(OC)c(OC)cc3OC)C(C)C)n2)cc1 | 86%
79 | O=C1S/C(=C\c2ccccc2)C(=O)N1CN1CCOCC1 | 125%
80 | COc1ccc(-c2cc(-c3ccccc3)c(C#N)c(SCC(O)CS(=O)(=O)Cc3ccc(Cl)cc3)n2)cc1 (configuration not stated) | 141%
81 | CC(C)(C)NC(=O)c1oc2ccccc2c1NC(=O)c1ccc(F)cc1 | 73%
82 | CCOC(=O)c1c(Oc2ccc(C(=O)OC)cc2)nnc(-c2ccccc2)c1-c1ccccc1 | 87%
83 | CCOC(=O)c1ccccc1NC(=O)COc1ccccc1-c1nnc(-c2ccccc2)o1 | 22%
84 | COc1ccc(N2CCN(Cc3nnc(-c4ccc5c(c4)OCO5)o3)CC2)cc1 | 81%
85 | CCOc1ccc(NC(=O)CN(c2ccc(Cl)cc2C)S(=O)(=O)c2ccccc2)cc1 | 77%
86 | O=C(CCSCc1cccc(Cl)c1)NCCc1ccc(Cl)cc1 | 67%
87 | Cc1oc2ccc(O)c(CN3CCCC(C)C3)c2c1C(=O)Nc1ccccc1 (configuration not stated) | 91%

Reference: PubChem BioAssay AID463173 (ICCB-Longwood Screening Facility, Harvard Medical School, 2010)
